Lassa entry inh – Lassa virus entry inhibition; Lassa virus pseudotype entry inhibition, cell reporter; Potency, µM (highest dose often 37.9 µM), usual class: inhibitors; 300,000 compounds, 1.2% hits; AID 540256; calls by dose curve; tested in HEK293 cells; further: nearly all actives have a fitted effect of over 50% in size
HCV inh – inhibitors of hepatitis C virus infection. 340,000 compounds, 3.4% hits. Potency, µM (doses to about 41.8 µM), most hits filed as inhibitors. AID 651820. Huh7.5.1 HCVcc-Cre infection, luciferase reporter, 44 h; active means well fitted inhibition curve with a large enough effect; inconclusive means small, poorly fitted or top-dose-only effect, or another doubt; inactive means no such curve, though single readings can be large or run the other way
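Compounds are dispensed onto cells plated 4 h earlier at 1,000 per well, with HCVcc-Cre virus (about 0.5 moi) added next. Following 44 h of culture, luminescent signal is measured for 15 sec after 15 min with substrate at room temperature.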
HCMV antiviral – blocks human cytomegalovirus replication; 410,000 compounds, 4.5% hits; HFF cells, HCMV-luciferase reporter, 72 h; hits give low values; activity change, negative = inhibition, % at 57.5 µM; in the data active means activity change below about -60%; inconclusive means no clear call, values can overlap the other calls; inactive means above about -39%
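Steps: HFFs plated, 16 h 37C; compounds added; HCMV-luciferase added to MOI 1 PFU/cell; 72 h 37C; OneGlo reagent, 5 min room temperature; luminescence read, normalized to controls.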
MARV entry inh – blocks Marburg virus binding to or entry into cells; Marburg virus pseudotyped entry inhibition, cell reporter; Potency, µM (series often up to 37.8 µM), most hits filed as inhibitors; 300,000 compounds, 1.8% hits; AID 540276; calls by dose curve; tested in HEK293 cells
FMDV inh – foot and mouth disease virus antiviral activity; FMDV antiviral cell-based qHTS; Potency, µM (top dose mostly 57.9 µM), actives largely listed as inhibitors; 410,000 compounds, 1.2% hits; calls by dose curve; tested in HEK293T cells; further: read-out not given here; nearly all actives have a fitted effect of over 45% in size
Numbers stand for hits; - = inactive; ? = inconclusive; . = no result shown. Shown are actives, neighbours in structure and some others; about 7.9% of the full set was active somewhere.

SMILES | Lassa entry inh | HCV inh | HCMV antiviral | MARV entry inh | FMDV inh
Cc1cn2c(=O)cc(COC(=O)c3cccc(NC(=O)C(C)Oc4ccccc4)c3)nc2s1 (stereo not given) | - | . | -64.4 | . | -
COC(=O)c1c(C(=O)OC)c2c3ccccc3cc(C3CC3)n2c1C(=O)OC | . | . | . | - | .
Cc1cc(C)n2nc(C(=O)Nc3cccc(S(=O)(=O)N(C)c4ccccc4)c3)nc2n1 | . | ? | - | . | -
Cc1cc(C)n(Cc2ccc(C(=O)O)cc2)n1 | - | - | -65 | - | .
Cc1nc2scc(-c3ccc(C(C)(C)C)cc3)c2c(=O)n1N | - | - | -78 | ? | -
COc1ccc(CCn2nnnc2C(c2ccc(C)cc2)N2CCN(C)CC2)cc1OC (stereo not given) | ? | - | - | - | -
O=C(CSc1cccc(C(F)(F)F)c1)NCc1ccccc1 | ? | - | -73 | - | -
c1ccc(-c2nc(NCc3cccnc3)c3ccccc3n2)cc1 | - | 10µM | - | ? | -
Cc1cc(/C=C2\Cc3ccccc3C2=O)c(C)n1-c1ccccc1 | ? | ? | ? | ? | 12.6µM
O=C(O)[C@H]1[C@H](CO)[C@H]2Cn3c(cccc3=O)[C@@H]1N2S(=O)(=O)c1ccccc1F | . | . | - | . | .
O=C(Nc1ccc(C(F)(F)F)cc1)C1CCCN1S(=O)(=O)c1cccc2cccnc12 (stereo not given) | ? | ? | -74.5 | ? | -
CS(=O)(=O)N1CCCc2cc(C(=O)Nc3cccc(C(F)(F)F)c3)ccc21 | ? | . | ? | - | 25µM
CN1CCN(CCOC2c3ccccc3CSc3ccc(Cl)cc32)CC1 (stereo not given) | 21µM | ? | - | ? | -
Cc1cc(N2CCCCC2)nc2ccc(NC(=O)c3ccc(Br)o3)cc12 | ? | 4µM | - | ? | 40µM
CC(=O)N1CCN(C2=Nc3cccc4cccc2c34)CC1 | - | 11.2µM | - | - | .
COCCNc1c(-c2ccc(OC)c(OC)c2)nc2ccc(Cl)cn12 | . | - | - | . | -
COc1ccccc1Cn1c(=S)[nH]c2ccc(Br)cc2c1=O | - | ? | -86.2 | - | -
Cc1ccc(-c2noc(C3CC(=O)N(c4ccc5c(c4)OCCO5)C3)n2)cc1 (stereo not given) | - | . | - | . | -
CC(=O)c1ccc(S(=O)(=O)N2CCN(c3ccnc4cc(Cl)ccc34)CC2)cc1 | . | . | -70 | . | ?
COc1ccc(-c2[nH]c(-c3ccccc3)nc2SCC(=O)Nc2nccs2)cc1 | - | 14µM | ? | ? | -
COC(=O)C1C(c2ccc(C)cc2)CC2CCC1N2C (stereo not given) | . | . | - | . | .
C/C(=N\NC(=S)NCCc1ccccc1)c1ccc(C)cc1 | ? | - | - | 16µM | -
COc1ccc(Cc2noc(CN3CCN(Cc4cccc(Cl)c4)CC3)n2)cc1OC | ? | ? | - | ? | ?
Cn1cc([N+](=O)[O-])c(C(=O)Nc2ccc(C3CCCCC3)cc2)n1 | . | ? | -100 | . | -
COc1ccc(CCn2c(=N)c(C(=O)NCCN3CCOCC3)cc3c(=O)n4ccccc4nc32)cc1OC | - | - | - | ? | -
SMILES | Lassa entry inh | HCV inh | HCMV antiviral | MARV entry inh | FMDV inh
O=C(NCc1cccs1)c1nn(-c2ccccc2F)nc1CO | - | . | -66 | - | ?
Cc1cc(Sc2nnc(/N=C/N(C)C)s2)c2ccccc2n1 | . | ? | -106 | . | 14µM
O=C(c1ccc(S(=O)(=O)Cc2cc(F)ccc2F)c([N+](=O)[O-])c1)N1CCCC1 | - | - | -75 | ? | -
COCCCNC(=O)c1ccc2c(c1)N=C(C)c1c(C)ccc(C)c1S2 | ? | . | . | ? | -
O=c1cc(O)c2sc(Nc3ccc(Cl)c(F)c3)nc2[nH]1 | - | ? | -77 | - | -
CC(C)CNC(=O)c1cn(C2CCN(Cc3nc4ccccc4s3)CC2)nn1 | . | . | . | . | -
COc1ccc(OC)c(CCNC(=O)c2ccc3c(c2)N(Cc2ccc(F)cc2)CCS3)c1 | . | ? | . | . | -
COc1ccc(-n2c(SCC(=O)Nc3cc(C)on3)nc3c(c2=O)SC(C)C3)cc1 (stereo not given) | . | . | - | . | -
CC(C)c1ccccc1NC(=O)COC(=O)CCN1C(=O)/C(=C\C=C\c2ccccc2)SC1=S | ? | - | -86.5 | ? | ?
O=C(Nc1cccnc1Cl)c1cc([N+](=O)[O-])ccc1Cl | ? | - | -75.1 | ? | -
CCc1nn(C(C)C(=O)NCc2ccc(Cl)cc2)c(=O)c2cc3occc3n12 (stereo not given) | ? | ? | - | - | -
O=C(C[C@H]1C[C@H](C(=O)N2CCCCC2)[C@@]2(CCc3ccccc3)c3[nH]c4cc(-c5ccco5)ccc4c3CCN2C1=O)NCCN1CCOCC1 | . | ? | -101.2 | . | -
Cc1c(C(=O)Nc2ccccc2)c2cc(O)ccc2n1Cc1ccccc1 | - | - | - | - | -
COc1ccccc1NC(=O)c1cnc(SCC(=O)NCC2CCCO2)n(C)c1=O (stereo not given) | ? | - | - | ? | 25.1µM
Cn1cc([N+](=O)[O-])c(C(=O)Nc2nc(-c3ccc(Cl)cc3)cs2)n1 | ? | 4µM | -96 | ? | ?
COc1cc(C(=O)NCCCN(C)C)ccc1OCC(=O)Nc1cccc(C(F)(F)F)c1 | ? | ? | - | ? | -
CCCCCCCCCCCCCCCCn1cc[n+](C)c1 | - | 5.6µM | -96 | ? | 32µM
COC(=O)CC=C1c2ccccc2C[C@H](OC)[C@@H]1C | . | . | . | - | .
CN1CCc2c(n(C[C@H](O)CN3C(=O)c4ccccc4S3(=O)=O)c3ccccc23)C1=O | . | . | . | - | .
O=C1N=C(O)CN1/N=C/C1C=CC(c2ccc([N+](=O)[O-])cc2)O1 (stereo not given) | . | . | . | - | .
O=C(O)CNc1ncccc1[N+](=O)[O-] | - | - | - | ? | -
CC(=O)N1CCc2cc(CNS(=O)(=O)c3ccc(Br)s3)ccc21 | - | . | - | . | -
COc1ccc(/C=N/Nc2ccc(C(=O)O)cc2)cc1Br | ? | - | - | 3.2µM | 22µM
Cc1cccc(OCc2n(CC(=O)OC3CC(C)CCC3C(C)C)c3ccccc3[n+]2C)c1 (stereo not given) | ? | - | . | 2.5µM | ?
Cc1cc(C)cc(C(=O)Nc2c3c(nn2-c2ccccc2C)CS(=O)(=O)C3)c1 | - | . | - | . | -
SMILES | Lassa entry inh | HCV inh | HCMV antiviral | MARV entry inh | FMDV inh
COc1ccc(-c2csc(NC(=O)c3ccc(N4C(=O)CCC4=O)cc3)n2)cc1 | - | - | -67 | - | ?
COCCn1ccc2c(OCC(=O)NCc3ccc(C)cc3)cccc2c1=O | ? | - | - | - | -
CC(=O)Nc1ccc(S(=O)(=O)NCCC(=O)N2CCN(C(c3ccccc3)c3ccccc3)CC2)cc1 | 0.32µM | - | ? | - | ?
Cc1ccc(C(=O)N/C(=C/c2ccc(-c3ccc(Br)cc3)o2)C(=O)NC2CCS(=O)(=O)C2)cc1 (stereo not given) | - | ? | - | - | -
COc1ccc2c(C)cc(SCC(=O)c3ccc4c(c3)OCO4)nc2c1 | - | 10µM | - | - | -
CC(=O)N(Cc1ccccc1)c1nccs1 | . | . | - | . | .
CC(=O)O[C@@H]1/C=C/[C@](C)(O)C[C@@H](C)C/C=C/[C@H]2[C@H](O)C(C)=C(C)[C@H]3[C@H](Cc4ccccc4)NC(=O)[C@@]123 | . | - | . | . | -

Assay outcomes (PubChem BioAssay)
